Experimental findings from PubChem BioAssay (NCI) are described below.

About 79,000 compounds went through this panel and 15% of them were active in at least one assay; those are over-represented in the sample as a whole. Calls of active or inactive are those of the source. Cut-off read from the data, not from the text of the source: active = growth inhibition above about 70%; inactive = the rest.

This assay is described as follows: NCI Yeast Anticancer Drug Screen. Data for the mgt1 strain (AID 153). Conditions: S. cerevisiae mgt1 mutant growth inhibition, hits give high values. The procedure:
Growth inhibition of yeast strains with defined genetic alterations is measured as a screen for potential anti-cancer activity. Selected strains with alterations in DNA damage repair or cell cycle control were exposed to compounds and growth inhibition was measured relative to vehicle treated controls. The strain used in this assay is mgt1

As for `O=C1C(=O)c2ccccc2C(O)=C1C(C1=C(O)c2ccccc2C(=O)C1=O)c1ccc(Cl)cc1`, the growth inhibition by setting is: (at 1.2 µM) 4% (inactive); (at 3.7 µM) 9% (inactive); (at 11.0 µM) 64% (inactive); (at 33.0 µM) 75% (active); (at 100.0 µM) 69% (inactive).

`O=C1NC(SSC2=NNC3(C(=O)N2)c2ccccc2-c2ccccc23)=NNC12c1ccccc1-c1ccccc12`: the growth inhibition is 1% (inactive) (at 1.2 µM); 0% (inactive) (at 3.7 µM); 0% (inactive) (at 11.0 µM); -10% (inactive) (at 33.0 µM); 7% (inactive) (at 100.0 µM).

On to `CCCC(=O)Oc1ccc(/C=N/NC(N)=S)nc1`, for which the growth inhibition is, setting by setting: (at 1.2 µM) -1% (inactive); (at 3.7 µM) -5% (inactive); (at 11.0 µM) -2% (inactive); (at 33.0 µM) -6% (inactive); (at 100.0 µM) -14% (inactive).

`CCCCN(CCCC)C(=O)/C=C/c1ccccc1`: the growth inhibition (at 1.2 µM) was -4% (inactive); the growth inhibition (at 3.7 µM) is -9% (inactive); the growth inhibition (at 11.0 µM) is -5% (inactive); the growth inhibition (at 33.0 µM) was -1% (inactive); the growth inhibition (at 100.0 µM) was 48% (inactive).

Take `CCC(C)(C)c1ccc(Oc2cccc(C(=O)O)c2)cc1`: the growth inhibition (at 1.2 µM) is -4% (inactive); the growth inhibition (at 3.7 µM) is -6% (inactive); the growth inhibition (at 11.0 µM) was 2% (inactive); the growth inhibition (at 33.0 µM) was 52% (inactive); the growth inhibition (at 100.0 µM) is 92% (active).

Consider `CN1CCN(C(=O)/C=C/C(=O)c2ccccc2)CC1`, for which the growth inhibition is 2% (inactive) (at 1.2 µM); 10% (inactive) (at 3.7 µM); 34% (inactive) (at 11.0 µM); 79% (active) (at 33.0 µM); 95% (active) (at 100.0 µM).

Turning to `CCCCCCCCCCCC1N=C(N)NC(CCCO)=C1C(=O)OC` (stereo not given), the growth inhibition was 46% (inactive) (at 1.2 µM); 99% (active) (at 3.7 µM); 100% (active) (at 11.0 µM); 99% (active) (at 33.0 µM); 99% (active) (at 100.0 µM).

For `CCOC(=O)c1cc([N+](=O)[O-])c(Sc2ncnc3nc[nH]c23)c([N+](=O)[O-])c1`, the growth inhibition runs as follows: (at 1.2 µM) -20% (inactive); (at 3.7 µM) -29% (inactive); (at 11.0 µM) 16% (inactive); (at 33.0 µM) 81% (active); (at 100.0 µM) 89% (active).
